Out of some 360,000 compounds screened, about 3,700 (1%) were called active. The sample holds actives, similar compounds and a random draw of the others, so the mix is not that of the screen. Unmarked numbers belong to inactive results. Cut-off read from the data, not from the text of the source: active = activation above about 30%; inactive = the rest.
Molecular target: D(1A) dopamine receptor (Homo sapiens) (UniProt P21728)
Test: Allosteric Agonists of the Human D1 Dopamine Receptor: qHTS; note: 0% is about no effect
Conditions: HEK293 T-REx D1 cells, calcium flux, agonist mode; at 2 µM; active compounds read high
In short: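 Agonism was scored from calcium flux recorded over 180 s (1 read/s) after pintool compound addition, following a 10-cycle baseline. Cells were inducible force-coupled HEK293 TREx D1, plated overnight at 30 C and loaded with no-wash calcium dye.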

Chain of D(1A) dopamine receptor (Homo sapiens) (P21728 whole entry, looked up): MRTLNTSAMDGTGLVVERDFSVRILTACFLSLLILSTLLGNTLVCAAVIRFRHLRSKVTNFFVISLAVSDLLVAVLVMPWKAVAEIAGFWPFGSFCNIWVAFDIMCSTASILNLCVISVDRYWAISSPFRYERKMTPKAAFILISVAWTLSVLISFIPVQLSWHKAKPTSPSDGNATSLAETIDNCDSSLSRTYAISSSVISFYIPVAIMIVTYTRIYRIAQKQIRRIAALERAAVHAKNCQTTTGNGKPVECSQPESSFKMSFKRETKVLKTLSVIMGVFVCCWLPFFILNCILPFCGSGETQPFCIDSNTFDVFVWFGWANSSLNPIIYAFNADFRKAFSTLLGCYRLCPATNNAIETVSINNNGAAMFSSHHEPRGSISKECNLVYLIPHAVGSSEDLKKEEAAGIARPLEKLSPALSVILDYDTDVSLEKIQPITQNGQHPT

Row | SMILES | activation
1 | CC(C)(CCl)C(=O)Nc1ccc(Sc2ccc(F)cc2)cc1 | 32.5% (active)
2 | CC(O)c1nc2ccccc2n1Cc1ccc([N+](=O)[O-])cc1 (stereo not given) | 0.897%
3 | CCC(Oc1ccccc1)C(=O)NCc1cccnc1 (stereo not given) | 1.93%
4 | O=C1NC(=O)C2C1C(c1ccc([N+](=O)[O-])cc1)=NN2Cc1ccccc1 (stereo not given) | 44.8% (active)
5 | O=C(CNC(=O)c1ccc(Cl)c(C(F)(F)F)c1)OC(C(=O)Nc1cc(C(F)(F)F)ccc1Cl)c1ccccc1 (stereo not given) | 15.3%
6 | CCc1nc2cccnc2n1-c1ccc(CC(=O)Nc2c(C)cccc2C)cc1 | 1.78%
7 | O=C(CCNS(=O)(=O)c1ccccc1)NCCSc1ccc(Br)cc1 | 11.3%
8 | NS(=O)(=O)c1ccc(NC(=O)COC(=O)c2c3c(nc4ccccc24)/C(=C\c2ccc4c(c2)OCO4)CCC3)cc1 | 59.4% (active)
9 | Cc1ccc(O)c(NC(=S)NC(=O)COc2ccc(Br)cc2)c1 | 54.2% (active)
10 | CCC(=O)N1CCc2cc(Br)cc(S(=O)(=O)Nc3ccc(C)cc3C)c21 | 0.918%
11 | COc1cccc(C(=O)NC2(C(F)(F)F)C(=O)Nc3c2c(=O)[nH]c(=O)n3-c2ccc(C)cc2)c1 (stereo not given) | -0.234%
12 | COc1ccc(C(=O)C2CCCN(C(=O)c3cnsn3)C2)c(C)c1 (stereo not given) | 2.63%
13 | Cc1ccc(C(C)(C)C)c(OCCCCN2CCCC2)c1 | 8.62%
14 | COc1ccc(CCNCc2c(C(=O)O)c(C)n(Cc3cccc(C)c3)c2C)cc1OC | 1.85%
15 | COC(=O)c1ccc(Sc2ccc(F)cc2)c(N)c1 | 2.52%
16 | CCOC(=O)c1ccc(NC(=O)C2CCN(S(=O)(=O)c3ccc4c(c3)CCCC(=O)N4)CC2)cc1 | -0.195%
17 | S=C(Nc1ccc(Br)cc1)NC1CCN(Cc2ccccc2)CC1 | 39.5% (active)
18 | O=C(c1ccc(Cl)cc1)n1cnc2ccccc21 | 1.83%
19 | CCN1CCN(c2ncc3c(n2)CC(c2ccccc2O)CC3=O)CC1 (stereo not given) | 9.15%
20 | Cc1ccc(Cl)cc1N1CCN(C(=O)c2cnc3c(-c4ccc(F)cc4)c(C)nn3c2C)CC1 | 1.96%
21 | Cc1ccc(Cl)cc1NC(=O)C(C)n1nnc2sc(-c3ccccc3)cc2c1=O (stereo not given) | -0.45%
22 | COc1ccc(N2CCN(c3cc(C)nc4nncn34)CC2)cc1 | 5.83%
23 | COC(=O)CC1=NN(c2ccccc2)C(=O)C1 | 31.5% (active)

Row | SMILES | activation
24 | N=C(N)SCc1cccc2ccccc12 | 47.6% (active)
25 | CC(=N\NC(=O)c1cc(Br)ccc1O)/C(=N/O)C(=O)Nc1ccccc1 | 5.39%
26 | c1ccc2c(NC3C4CC5CC(C4)CC3C5)nc(N3CCOCC3)nc2c1 (stereo not given) | 38.3% (active)
27 | CCOC(=O)c1cc2ccccc2n1CC(=O)c1ccccc1 | 6.36%
28 | COc1ccc(/C=C(/NC(=O)c2ccco2)C(=O)Nc2ccc(C(C)=O)cc2)cc1 | -0.901%
29 | Cc1cc(C)cc(NC(=O)C2CCCN2S(=O)(=O)c2cccc3cccnc23)c1 (stereo not given) | 34.7% (active)
30 | Cc1cc(C(F)(F)F)c(C#N)c(SCC(=O)NC2CC2)n1 | 2.38%
31 | Cc1cc(C(=O)NC2CCN(Cc3ccccc3)CC2)n[nH]1 | 1.69%
32 | O=C(CCCN=C1NS(=O)(=O)c2ccccc21)OCC(=O)c1ccc(F)c(F)c1 | 68.2% (active)
33 | CCOc1ccc(C(=O)NC2CCN(C(=O)Nc3ccccc3OC)CC2)cc1 | 0.137%
34 | COc1ccc(NC(=O)Nc2cccc(-c3noc(C)n3)c2)cc1 | -0.581%
35 | CCc1ccccc1NC(=O)N1CCN(C(=O)c2nsc3ccccc23)CC1 | 2.7%
36 | CC(C)CCN(C(=O)Nc1ccc(Cl)c(Cl)c1)C(C)c1cccs1 (stereo not given) | 23.8%
37 | Cn1c(COc2ccccc2C(C)(C)C)nc2ccccc21 | 19.9%
38 | Cc1ccc(C(=O)Nc2nc(-c3ccccc3)ns2)cc1 | -0.0471%
39 | CC1(c2ccc(Cl)cc2Cl)NC(=O)N(CC(=O)Nc2cccnc2Cl)C1=O (stereo not given) | 3.86%
40 | COc1ccccc1CN1CCC(CNC(=O)c2cnn(-c3cccc(Cl)c3)c2C2CCN(C(=O)OC(C)(C)C)CC2)CC1 | 9.95%
41 | O=C(CSc1nc2c(c(=O)[nH]1)CN(Cc1ccc(F)cc1)CC2)Nc1ccccc1Cl | 3.05%
42 | CCOC(=O)c1ccc(NC(=O)CSc2nc3c([nH]c4ccccc43)c(=O)n2C)cc1 | 0.658%
43 | Cc1ccccc1Nc1c(-c2ccccc2)nc2ncccn12 | -0.718%
44 | O=C(N/N=C/c1sc(N2CCCCC2)nc1-c1cccs1)c1cccnc1 | 32.8% (active)
45 | CCOC(=O)C1CCN(C(=O)C2CCN(S(=O)(=O)c3c(C)noc3C)CC2)CC1 | -2.99%
46 | Cc1cccc(NC(=O)N2CCN(C)c3ncccc32)c1C | 33.9% (active)

Row | SMILES | activation
47 | O=C(c1ccc(Br)cc1)N(Cc1cccs1)c1ccc(F)cc1 | 9.82%
48 | CCc1nnc(SCc2nc(-c3cccc(C)c3)oc2C)c2cc3sc(C)cc3n12 | 1.16%
49 | COc1cccc(/C=C/C(=O)OCC(=O)N2CCCc3ccccc32)c1 | 9.89%
50 | Cc1cccc(-n2c(C)cc(/C=N\NC(=O)c3cccs3)c2C)c1 | 36.3% (active)
51 | Cn1nnnc1SCCNCc1ccc(Cl)c(Cl)c1 | -0.329%
52 | N#CC1(NC(=O)COC(=O)CCN=C2NS(=O)(=O)c3ccccc32)CCCCC1 | 4.55%
53 | O=C(COc1ccccc1)OCc1cc(=O)n2nc(-c3cccs3)sc2n1 | 3.1%
54 | CN(Cc1ccccc1)C(=O)CCS(=O)(=O)c1cc(Br)cc2c1N(C(=O)C1CC1)CC2 | 0.148%
55 | CCOc1ccc2nc(N3CCCN(C(=O)Nc4ccccc4C)CC3)c(C#N)cc2c1 | 32.7% (active)
56 | CCCn1c2ccccc2c2cnn(CC(=O)N(C)c3ccccc3CC)c(=O)c21 | 0.732%
57 | Cc1ccc(CN2CCC(CNC(=O)c3cnn(-c4ccccc4Cl)c3C3CCN(C(=O)OC(C)(C)C)CC3)CC2)cc1 | 27.5%
58 | Cc1ccc2c(c1)N(C(=O)CCC(=O)NCc1ccccc1F)CC(C)O2 (stereo not given) | 1.03%
59 | CCOC(=O)CN1C(C(=O)c2ccccc2)=C(OC(=O)C(C)(C)C)c2ccccc2S1(=O)=O | 2.02%
60 | Cc1ccccc1CNC(=O)C1CCCN(S(=O)(=O)N(C)c2ccc(F)cc2)C1 (stereo not given) | 2.76%
61 | COc1ccc(-c2nc3nc(C)cc(C)n3c2Nc2c(C)cccc2C)cc1 | 7.65%
62 | COc1ccc(C2COC(=O)C2=N)c(NC(=O)c2ccccc2)c1 (stereo not given) | 0.266%
63 | CCOC(=O)N1CCc2c(sc3c2c(=O)n(-c2ccc(CC)cc2)c(=O)n3C)C1 | -0.644%
64 | Cc1ccccc1CNC(=O)C(=O)NCC(c1cccs1)S(=O)(=O)c1cccs1 (stereo not given) | 25.2%
65 | O=C(Nc1ccc2c(c1)OCO2)c1cc(-c2cccc(Cl)c2)on1 | -1.41%
66 | CCc1ccc(NC(=O)CCCc2nnc3n(CCCOC)c(=O)c4sccc4n23)cc1 | 2.87%
67 | N#Cc1c(-c2ccccc2)nc(SCc2cccc(C(F)(F)F)c2)[nH]c1=O | 42.4% (active)
68 | COc1ccccc1CNC(=O)CCn1c(=O)c2ccccc2n(CC(=O)Nc2ccc(Br)cc2F)c1=O | 0.0005%
69 | CN1CCOc2cc(S(=O)(=O)N3CCN(S(=O)(=O)c4c(F)cccc4F)CC3)cnc21 | 1.83%

Row | SMILES | activation
70 | COc1ccc(CNC(=O)Cn2nnc(-c3ccc(S(C)(=O)=O)cc3)n2)cc1 | -0.202%
71 | CCc1nccn1S(=O)(=O)c1cc(Br)ccc1Br | -0.03%
72 | CCN(C(=O)Cn1cc(S(=O)(=O)N2CCN(c3ccccc3F)CC2)c2ccccc2c1=O)c1ccc(C)c(C)c1 | 11.2%
73 | C=CCn1c(=N)n(CC(O)COc2ccc(OC)cc2)c2ccccc21 (stereo not given) | 40.4% (active)
74 | CC(C)(c1ccccc1)c1ccc(OCCN)cc1 | 63.3% (active)
75 | COc1ccc(C(CNCC(=O)Nc2ccccc2F)N(C)C)cc1 (stereo not given) | 0.114%
76 | COCCCNC(=S)N1CCN(c2nc(-c3cccc(OC)c3)cs2)CC1 | 6.03%
77 | CC(=O)c1cc(NC(=O)c2ccccc2)c(=O)oc1/C=C/N(C)C | 30.3% (active)
78 | O=C(CCCN1CCc2[nH]c3ccc(F)cc3c2C1)c1ccc(F)cc1 | 56.3% (active)
79 | COc1cccc(CN(C)CC(O)COC(c2ccccc2)c2ccccc2C)c1 (stereo not given) | 5.2%
80 | CCN(CC)c1ccc(NC(=O)Cn2nc3c(cc2=O)CCCC3)c(C)c1 | -0.284%
81 | COc1ccc(OC)c(NC(=O)CSC2=Nc3ccccc3C3=NC(CC(=O)NCCc4ccccc4)C(=O)N23)c1 (stereo not given) | 1.84%
82 | COCCNC(=O)c1ccc2c(c1)N(Cc1cccc(Cl)c1)C(=O)c1ccccc1S2(=O)=O | 4.3%
83 | CCc1ccc(CNC(=O)c2ccc(CS(=O)c3ccc(Br)cc3)o2)cc1 (stereo not given) | 2.59%
84 | Oc1c(Cl)cc(Cl)c(Cl)c1Cc1c(O)c(Cl)cc(Cl)c1Cl | 33.5% (active)
85 | CSCCC(NC(=O)COc1ccccc1)C(=O)OCCOc1ccc(F)cc1 (stereo not given) | 2.91%
86 | Cc1ccc(CNC(=O)c2ccccc2CCc2ccccc2)cc1 | 4.45%
87 | O=C(Cn1cnc2c(oc3ccccc32)c1=O)Nc1ccc(OC(F)(F)F)cc1 | 26.6%
88 | O=C(N/N=C/C=C/c1ccco1)c1cccs1 | 2.91%
89 | CCOC(=O)c1cc(NC(=O)c2ccc(Cl)cc2)c(=O)oc1-c1ccccc1 | 3.05%
90 | Cc1cccc(OCC(O)Cn2c(=N)n(CCN3CCOCC3)c3ccccc32)c1 (stereo not given) | 0.333%

From PubChem BioAssay AID504660 (National Center for Advancing Translational Sciences (NCATS), 2011)
